From PubChem BioAssay (NCI)
About 83,000 compounds went through this panel and 20% of them were active in at least one assay; those are over-represented in the sample as a whole.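 96-well plates, one dose, 48 hours. Percent growth reported; active if below 10.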 The source made the active and inactive calls.

The compounds below were run on A549/ATCC NSCLC (assay: NCI-60 one-dose screen, 48 h (100 = growth as untreated, 0 = no growth, -100 = all killed)). Details: 10 µM unless noted.

Row | SMILES | growth
1 | COc1ccccc1N1CCN(CCCOc2ccc(C(=O)/C=C3/C(=O)Nc4ccccc43)cc2)CC1 | 76% (inactive)
2 | CCC[S@](=O)c1ccc2nc(NC(=O)OC)[nH]c2c1 | 75.6% (inactive)
3 | FC(F)(F)c1ccc2c(Nc3cccc(C4CC(c5ccccc5)=NN4c4ccc(Cl)cc4)c3)ccnc2c1 (centres undefined) | 72.4% (inactive)
4 | COc1cc(NC(=O)c2cc(O)c(C/C=C(\C)CCC=C(C)C)c(O)c2)cc2c1O[C@]1(C)CC[C@@H](O)C(C)(C)[C@H]1C2 | 14.5% (inactive)
5 | CCOC(=O)c1c(C)nc2c(c1N)/C(=C/c1cccs1)C(=O)N2Cc1ccccc1 | 77.9% (inactive)
6 | CS(=O)(=O)O[C@@H]1C(=O)N(c2cc3c4ccccc4ccc3c3ccccc23)[C@H]1c1ccc(F)cn1 | 47.1% (inactive)
7 | Cc1cccc(NC(=O)c2sc3nc4c(cc3c2N)CN(Cc2ccccc2)CC4)c1C | 31.1% (inactive)
8 | C#Cc1ccccc1NC(=O)c1sc2nc3c(cc2c1N)CCCCC3 | 99.2% (inactive)
9 | C=CCn1c(SCC(=O)Nc2ccc(C(=O)/C=C/c3ccc(Cl)cc3)cc2)nnc1-c1cc(OC)c(OC)c(OC)c1 | 85.6% (inactive)
10 | Oc1ccccc1-c1nc2c3ccccc3c3ccccc3c2o1 | 90.9% (inactive)
11 | COc1ccc(-c2cc(-c3nnc(SCC(=O)Nc4ccc(/C(C)=N\O)cc4)o3)c3ccccc3n2)cc1 | 100% (inactive)
12 | NC(N)=NC(N)=Nc1cc2ccccc2c2ccccc12 | 41.1% (inactive)
13 | O=C1Nc2ccc(Cl)cc2/C1=N/c1nc(-c2ccc(Cl)cc2)cs1 | 7.91% (active)
14 | c1ccc(Sc2ncccn2)nc1 | 103% (inactive)
15 | COc1cc2c(Nc3ccc(NC(=O)Nc4ccc(Cl)c(C(F)(F)F)c4)c(Cl)c3)ncnc2cc1OCCCN1CCN(C)CC1 | 20.8% (inactive)
16 | CC(C)C1=C[C@@]23CC[C@H]4[C@](C)(COCCC#N)CCC[C@]4(C)[C@H]2C[C@@H]1[C@@H]1[C@H]3[C@@H](OCCC#N)CC[C@@H]1OCCC#N | 27.6% (inactive)
17 | COc1cc2nc3c(=O)n(CCN(C)C)cnn3c(=O)c2cc1OC | 105% (inactive)
18 | Cc1nccc2c3ccc(OCc4cn(-c5ccc(Br)cc5)nn4)cc3n(CC(C)C)c12 | 41.1% (inactive)
19 | CC(C)(C)c1nc2c(s1)c1nc(N)ncc1c1ccc(NS(=O)(=O)c3c(F)cccc3F)c(F)c12 | 55.8% (inactive)

Row | SMILES | growth
20 | Cc1c(Cl)cccc1NC(=O)c1sc2nc3c(cc2c1N)CCCCCC3 | 19.1% (inactive)
21 | COc1ccc(-c2[nH]c3ccccc3c2C=C(C#N)C#N)cc1 | 5.94% (active)
22 | COc1ccc(-c2nnc(N3CCN(C(=O)CN4CCN(c5ccccc5)CC4)CC3)nc2-c2ccc(OC)cc2)cc1 | 28% (inactive)
23 | Sc1cccc2cccnc12 | 19.1% (inactive)
24 | COc1ccc2nc(-c3ccc(Cl)cc3)cc(-c3nnc(SC/C(=N/O)c4ccccc4)o3)c2c1 | 37.3% (inactive)
25 | C=C(C)[C@@H]1CC[C@]2(C(=O)NCCCO)CC[C@]3(C)[C@H](CC[C@@H]4[C@@]5(C)CCCNC(C)(C)[C@@H]5CC[C@]43C)[C@@H]12 | 73.1% (inactive)
26 | C=C1C(=O)O[C@H]2[C@H]1CC/C(COC(=O)NCC(=O)Nc1ccc(OC)c(C(N)=O)c1O)=C\CC[C@@]1(C)O[C@@H]21 | 86.3% (inactive)
27 | COc1ccc2nc3c(n2c1)C(=O)C(=O)c1ccccc1-3 | -24.3% (active)
28 | COc1ccc(C(C)c2cc(OC)c(OC)c(OC)c2)cc1 (centres undefined) | 18.6% (inactive)
29 | COc1cc(NCC(=O)Nc2cc(Nc3cccc(C(F)(F)F)c3)ncn2)c(Cl)c(OC)c1Cl | 81.2% (inactive)
30 | O=C1Nc2ccccc2C12C=C(c1ccccc1)Nc1c2c(-c2ccccc2)nn1-c1ccccc1 (centres undefined) | 44.8% (inactive)
31 | CN(C)C1=NCCN1 | 90% (inactive)
32 | COc1cc(N=Nc2cc(S(=O)(=O)O)cc3cc(S(=O)(=O)O)cc(O)c23)c(C)cc1N=Nc1c(S(=O)(=O)O)cc2cc(Nc3ccccc3)ccc2c1O | 101% (inactive)
33 | O=C1NN(c2ccccc2)C(c2ccc(Cl)cc2)N2CCC[C@H]12 (some centres undefined) | 103% (inactive)
34 | COc1cc(C(=O)Nc2cc(O)c(C/C=C(\C)CCC=C(C)C)c(O)c2)cc2c1O[C@]1(C)CC[C@@H](O)C(C)(C)[C@H]1C2 | 11.9% (inactive)
35 | COC(=O)CCc1cc(O)c2c(c1)[C@@H](C(=O)OC)[C@H](c1ccc(O)c(O)c1)O2 | 98% (inactive)
36 | Cc1nc2sc(C(=O)Nc3ccccc3Cl)c(N)c2cc1C(C)O (centres undefined) | 75.6% (inactive)
37 | NS(=O)(=O)c1ccc(C2C3=C(CCCC3=O)OC3=C2C(=O)c2ccccc2C3=O)cc1 (centres undefined) | -34.9% (active)

Each compound was assayed on 786-0 renal in the same assay as above. Details: 10 µM unless noted.

Row | SMILES | growth
38 | COc1ccccc1N1CCN(CCCOc2ccc(C(=O)/C=C3/C(=O)Nc4ccccc43)cc2)CC1 | 45.7% (inactive)
39 | CCC[S@](=O)c1ccc2nc(NC(=O)OC)[nH]c2c1 | 94.2% (inactive)
40 | FC(F)(F)c1ccc2c(Nc3cccc(C4CC(c5ccccc5)=NN4c4ccc(Cl)cc4)c3)ccnc2c1 (centres undefined) | 77.1% (inactive)
41 | COc1cc(NC(=O)c2cc(O)c(C/C=C(\C)CCC=C(C)C)c(O)c2)cc2c1O[C@]1(C)CC[C@@H](O)C(C)(C)[C@H]1C2 | -19% (active)
42 | CCOC(=O)c1c(C)nc2c(c1N)/C(=C/c1cccs1)C(=O)N2Cc1ccccc1 | 52.1% (inactive)
43 | CS(=O)(=O)O[C@@H]1C(=O)N(c2cc3c4ccccc4ccc3c3ccccc23)[C@H]1c1ccc(F)cn1 | 26.2% (inactive)
44 | Cc1cccc(NC(=O)c2sc3nc4c(cc3c2N)CN(Cc2ccccc2)CC4)c1C | 31.9% (inactive)
45 | C#Cc1ccccc1NC(=O)c1sc2nc3c(cc2c1N)CCCCC3 | 123% (inactive)
46 | C=CCn1c(SCC(=O)Nc2ccc(C(=O)/C=C/c3ccc(Cl)cc3)cc2)nnc1-c1cc(OC)c(OC)c(OC)c1 | 81% (inactive)
47 | Oc1ccccc1-c1nc2c3ccccc3c3ccccc3c2o1 | 99.2% (inactive)
48 | COc1ccc(-c2cc(-c3nnc(SCC(=O)Nc4ccc(/C(C)=N\O)cc4)o3)c3ccccc3n2)cc1 | 95.5% (inactive)
49 | NC(N)=NC(N)=Nc1cc2ccccc2c2ccccc12 | 14.4% (inactive)
50 | O=C1Nc2ccc(Cl)cc2/C1=N/c1nc(-c2ccc(Cl)cc2)cs1 | -16.2% (active)
51 | c1ccc(Sc2ncccn2)nc1 | 103% (inactive)
52 | COc1cc2c(Nc3ccc(NC(=O)Nc4ccc(Cl)c(C(F)(F)F)c4)c(Cl)c3)ncnc2cc1OCCCN1CCN(C)CC1 | 6.31% (active)
53 | CC(C)C1=C[C@@]23CC[C@H]4[C@](C)(COCCC#N)CCC[C@]4(C)[C@H]2C[C@@H]1[C@@H]1[C@H]3[C@@H](OCCC#N)CC[C@@H]1OCCC#N | 54.3% (inactive)
54 | COc1cc2nc3c(=O)n(CCN(C)C)cnn3c(=O)c2cc1OC | 105% (inactive)
55 | Cc1nccc2c3ccc(OCc4cn(-c5ccc(Br)cc5)nn4)cc3n(CC(C)C)c12 | 28.5% (inactive)
56 | CC(C)(C)c1nc2c(s1)c1nc(N)ncc1c1ccc(NS(=O)(=O)c3c(F)cccc3F)c(F)c12 | 66.1% (inactive)

Row | SMILES | growth
57 | Cc1c(Cl)cccc1NC(=O)c1sc2nc3c(cc2c1N)CCCCCC3 | 23.3% (inactive)
58 | COc1ccc(-c2[nH]c3ccccc3c2C=C(C#N)C#N)cc1 | 14.9% (inactive)
59 | COc1ccc(-c2nnc(N3CCN(C(=O)CN4CCN(c5ccccc5)CC4)CC3)nc2-c2ccc(OC)cc2)cc1 | 33.7% (inactive)
60 | Sc1cccc2cccnc12 | 31.5% (inactive)
61 | COc1ccc2nc(-c3ccc(Cl)cc3)cc(-c3nnc(SC/C(=N/O)c4ccccc4)o3)c2c1 | 24.9% (inactive)
62 | C=C(C)[C@@H]1CC[C@]2(C(=O)NCCCO)CC[C@]3(C)[C@H](CC[C@@H]4[C@@]5(C)CCCNC(C)(C)[C@@H]5CC[C@]43C)[C@@H]12 | 85.6% (inactive)
63 | C=C1C(=O)O[C@H]2[C@H]1CC/C(COC(=O)NCC(=O)Nc1ccc(OC)c(C(N)=O)c1O)=C\CC[C@@]1(C)O[C@@H]21 | 58.7% (inactive)
64 | COc1ccc2nc3c(n2c1)C(=O)C(=O)c1ccccc1-3 | 8.6% (active)
65 | COc1ccc(C(C)c2cc(OC)c(OC)c(OC)c2)cc1 (centres undefined) | 22.6% (inactive)
66 | COc1cc(NCC(=O)Nc2cc(Nc3cccc(C(F)(F)F)c3)ncn2)c(Cl)c(OC)c1Cl | 97.2% (inactive)
67 | O=C1Nc2ccccc2C12C=C(c1ccccc1)Nc1c2c(-c2ccccc2)nn1-c1ccccc1 (centres undefined) | 80.6% (inactive)
68 | CN(C)C1=NCCN1 | 89.6% (inactive)
69 | COc1cc(N=Nc2cc(S(=O)(=O)O)cc3cc(S(=O)(=O)O)cc(O)c23)c(C)cc1N=Nc1c(S(=O)(=O)O)cc2cc(Nc3ccccc3)ccc2c1O | 102% (inactive)
70 | O=C1NN(c2ccccc2)C(c2ccc(Cl)cc2)N2CCC[C@H]12 (some centres undefined) | 105% (inactive)
71 | COc1cc(C(=O)Nc2cc(O)c(C/C=C(\C)CCC=C(C)C)c(O)c2)cc2c1O[C@]1(C)CC[C@@H](O)C(C)(C)[C@H]1C2 | -6.12% (active)
72 | COC(=O)CCc1cc(O)c2c(c1)[C@@H](C(=O)OC)[C@H](c1ccc(O)c(O)c1)O2 | 93.9% (inactive)
73 | Cc1nc2sc(C(=O)Nc3ccccc3Cl)c(N)c2cc1C(C)O (centres undefined) | 84.8% (inactive)
74 | NS(=O)(=O)c1ccc(C2C3=C(CCCC3=O)OC3=C2C(=O)c2ccccc2C3=O)cc1 (centres undefined) | -90.7% (active)
